Assay results reported in ChEMBL document CHEMBL2218924, “A broad activity screen in support of a chemogenomic map for kinase signalling research and drug discovery” (Biochem J, 2013).

Assays:
[1] = target: Homeodomain-interacting protein kinase 2 (Homo sapiens) (UniProt Q9H2X6); conditions: at 10 µM
[2] = target: Homeodomain-interacting protein kinase 3 (Homo sapiens) (UniProt Q9H422); conditions: at 1 µM
[3] = target: Homeodomain-interacting protein kinase 3 (Homo sapiens) (UniProt Q9H422); conditions: at 10 µM
[4] = target: T1, Serine/threonine-protein kinase haspin (Homo sapiens) (UniProt Q8TF76); conditions: at 1 µM
T1 sequence (whole entry): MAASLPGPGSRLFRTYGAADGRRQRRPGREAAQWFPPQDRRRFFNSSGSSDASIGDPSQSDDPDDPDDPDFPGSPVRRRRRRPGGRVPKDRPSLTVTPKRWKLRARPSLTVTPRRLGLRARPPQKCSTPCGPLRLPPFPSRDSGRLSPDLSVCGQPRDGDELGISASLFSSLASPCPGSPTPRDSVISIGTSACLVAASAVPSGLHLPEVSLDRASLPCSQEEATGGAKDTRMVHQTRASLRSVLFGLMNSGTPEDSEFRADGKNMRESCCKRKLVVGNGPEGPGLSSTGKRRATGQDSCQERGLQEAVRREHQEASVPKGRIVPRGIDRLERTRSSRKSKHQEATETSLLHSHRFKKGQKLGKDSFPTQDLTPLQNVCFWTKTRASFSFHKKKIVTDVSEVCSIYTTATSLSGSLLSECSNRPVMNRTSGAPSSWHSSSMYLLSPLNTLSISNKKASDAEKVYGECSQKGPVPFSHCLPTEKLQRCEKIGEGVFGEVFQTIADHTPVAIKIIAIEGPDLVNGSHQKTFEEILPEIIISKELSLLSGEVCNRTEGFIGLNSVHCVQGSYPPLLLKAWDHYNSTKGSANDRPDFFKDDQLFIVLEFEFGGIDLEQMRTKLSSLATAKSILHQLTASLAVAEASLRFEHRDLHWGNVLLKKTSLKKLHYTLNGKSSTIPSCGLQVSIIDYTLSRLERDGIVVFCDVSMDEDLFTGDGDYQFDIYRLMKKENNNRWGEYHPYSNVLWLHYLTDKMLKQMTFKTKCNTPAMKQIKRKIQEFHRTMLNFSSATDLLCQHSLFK

[5] = target: T1, Serine/threonine-protein kinase haspin (Homo sapiens); conditions: at 10 µM
[6] = target: Tyrosine-protein kinase HCK (Homo sapiens) (UniProt P08631); conditions: at 1 µM
Tyrosine-protein kinase HCK (Homo sapiens), sequence (P08631 2-526 limits assumed): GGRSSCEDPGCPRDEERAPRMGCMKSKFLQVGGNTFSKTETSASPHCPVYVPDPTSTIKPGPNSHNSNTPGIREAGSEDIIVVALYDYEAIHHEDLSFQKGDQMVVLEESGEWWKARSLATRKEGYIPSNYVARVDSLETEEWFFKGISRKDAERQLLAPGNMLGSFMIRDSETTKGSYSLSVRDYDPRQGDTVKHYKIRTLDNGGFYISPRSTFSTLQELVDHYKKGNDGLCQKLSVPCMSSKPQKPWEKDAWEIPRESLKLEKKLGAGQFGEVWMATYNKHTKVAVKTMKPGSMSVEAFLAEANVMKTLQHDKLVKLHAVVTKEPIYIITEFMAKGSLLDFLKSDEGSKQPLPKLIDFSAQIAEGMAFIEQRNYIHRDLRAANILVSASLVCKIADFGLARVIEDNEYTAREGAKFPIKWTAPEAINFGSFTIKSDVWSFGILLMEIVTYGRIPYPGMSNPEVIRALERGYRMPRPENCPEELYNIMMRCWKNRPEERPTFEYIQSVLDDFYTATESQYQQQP

[7] = target: Tyrosine-protein kinase HCK (Homo sapiens) (UniProt P08631); conditions: at 10 µM
[8] = target: Tyrosine-protein kinase HCK (Homo sapiens) (UniProt P08631); conditions: at 1 µM; remark: listed apart in the source
[9] = target: Insulin-like growth factor 1 receptor (Homo sapiens) (UniProt P08069); conditions: at 1 µM
Insulin-like growth factor 1 receptor (Homo sapiens), sequence (P08069 31-736 limits assumed): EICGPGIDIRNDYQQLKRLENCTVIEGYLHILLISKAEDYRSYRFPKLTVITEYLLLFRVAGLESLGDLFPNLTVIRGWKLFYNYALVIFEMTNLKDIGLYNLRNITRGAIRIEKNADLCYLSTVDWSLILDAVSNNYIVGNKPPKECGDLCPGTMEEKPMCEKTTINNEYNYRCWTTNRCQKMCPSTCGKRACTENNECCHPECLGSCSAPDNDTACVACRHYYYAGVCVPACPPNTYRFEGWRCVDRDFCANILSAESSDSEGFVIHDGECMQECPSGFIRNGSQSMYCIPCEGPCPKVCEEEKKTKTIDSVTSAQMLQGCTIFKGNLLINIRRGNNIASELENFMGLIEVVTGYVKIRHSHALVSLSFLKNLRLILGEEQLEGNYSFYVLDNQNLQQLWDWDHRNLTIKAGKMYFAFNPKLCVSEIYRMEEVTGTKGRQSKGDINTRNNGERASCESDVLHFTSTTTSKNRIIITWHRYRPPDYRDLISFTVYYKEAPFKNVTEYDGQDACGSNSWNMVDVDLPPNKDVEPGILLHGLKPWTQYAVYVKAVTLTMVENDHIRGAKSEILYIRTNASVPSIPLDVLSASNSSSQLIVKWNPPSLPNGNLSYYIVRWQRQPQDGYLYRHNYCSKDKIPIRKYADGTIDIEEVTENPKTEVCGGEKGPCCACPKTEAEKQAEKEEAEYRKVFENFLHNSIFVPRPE
Insulin-like growth factor 1 receptor (Homo sapiens), sequence (P08069 741-1367 limits assumed): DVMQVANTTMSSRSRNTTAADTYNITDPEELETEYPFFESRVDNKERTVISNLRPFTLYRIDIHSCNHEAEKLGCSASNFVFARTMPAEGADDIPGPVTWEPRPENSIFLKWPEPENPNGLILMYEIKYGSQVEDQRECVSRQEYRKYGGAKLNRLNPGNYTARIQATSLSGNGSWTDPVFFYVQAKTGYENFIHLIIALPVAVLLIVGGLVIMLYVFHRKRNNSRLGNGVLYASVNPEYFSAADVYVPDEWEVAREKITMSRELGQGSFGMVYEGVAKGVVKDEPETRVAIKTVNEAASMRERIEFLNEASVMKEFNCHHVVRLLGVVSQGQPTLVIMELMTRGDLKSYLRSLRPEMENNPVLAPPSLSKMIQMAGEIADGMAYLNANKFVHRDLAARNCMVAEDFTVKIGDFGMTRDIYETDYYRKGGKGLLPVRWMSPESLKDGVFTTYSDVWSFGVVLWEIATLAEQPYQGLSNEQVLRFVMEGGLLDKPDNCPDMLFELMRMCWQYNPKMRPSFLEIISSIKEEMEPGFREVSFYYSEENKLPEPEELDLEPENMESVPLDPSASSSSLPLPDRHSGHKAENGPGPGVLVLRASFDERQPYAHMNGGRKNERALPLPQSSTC

[10] = target: Insulin-like growth factor 1 receptor (Homo sapiens) (UniProt P08069); conditions: at 10 µM
[11] = target: T2, Protein kinase C zeta type (Homo sapiens) (UniProt Q05513); conditions: at 10 µM
T2 sequence (whole entry): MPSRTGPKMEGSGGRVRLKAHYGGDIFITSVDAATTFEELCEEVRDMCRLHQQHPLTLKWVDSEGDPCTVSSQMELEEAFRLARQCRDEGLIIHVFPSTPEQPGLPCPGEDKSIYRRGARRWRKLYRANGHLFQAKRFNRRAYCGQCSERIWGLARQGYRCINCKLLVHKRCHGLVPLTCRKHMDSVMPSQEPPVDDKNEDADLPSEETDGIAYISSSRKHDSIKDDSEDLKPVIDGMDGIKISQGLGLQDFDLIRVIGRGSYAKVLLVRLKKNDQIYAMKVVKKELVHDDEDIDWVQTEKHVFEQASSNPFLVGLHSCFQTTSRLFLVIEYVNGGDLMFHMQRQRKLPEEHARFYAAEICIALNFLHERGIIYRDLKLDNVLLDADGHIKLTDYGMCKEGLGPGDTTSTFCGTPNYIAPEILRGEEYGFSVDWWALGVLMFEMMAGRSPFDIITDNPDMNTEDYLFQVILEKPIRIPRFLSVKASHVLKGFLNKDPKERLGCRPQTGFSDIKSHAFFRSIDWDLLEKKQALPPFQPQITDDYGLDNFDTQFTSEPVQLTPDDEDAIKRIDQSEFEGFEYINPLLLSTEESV

[12] = target: Protein kinase C theta type (Homo sapiens) (UniProt Q04759); conditions: at 1 µM
Protein kinase C theta type (Homo sapiens), sequence (Q04759 whole entry, looked up): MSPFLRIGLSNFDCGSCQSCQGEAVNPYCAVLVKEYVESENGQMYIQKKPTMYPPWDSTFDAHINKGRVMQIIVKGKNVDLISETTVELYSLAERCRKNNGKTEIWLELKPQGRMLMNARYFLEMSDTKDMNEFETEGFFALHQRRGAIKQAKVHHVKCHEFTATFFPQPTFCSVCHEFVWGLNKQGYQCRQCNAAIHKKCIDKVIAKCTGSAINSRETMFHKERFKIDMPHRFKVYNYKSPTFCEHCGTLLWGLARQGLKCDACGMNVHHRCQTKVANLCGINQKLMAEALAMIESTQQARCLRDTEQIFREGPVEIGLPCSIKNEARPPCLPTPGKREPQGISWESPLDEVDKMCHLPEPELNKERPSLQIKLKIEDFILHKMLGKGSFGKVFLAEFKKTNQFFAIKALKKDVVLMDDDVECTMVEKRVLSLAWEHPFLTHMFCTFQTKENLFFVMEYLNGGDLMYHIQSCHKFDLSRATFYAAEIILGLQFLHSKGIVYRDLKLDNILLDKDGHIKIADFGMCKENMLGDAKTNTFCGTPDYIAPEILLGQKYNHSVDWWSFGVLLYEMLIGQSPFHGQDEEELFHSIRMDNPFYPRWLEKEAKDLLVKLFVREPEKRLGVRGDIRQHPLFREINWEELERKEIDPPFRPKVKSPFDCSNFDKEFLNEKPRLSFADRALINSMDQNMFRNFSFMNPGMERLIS

[13] = target: Protein kinase C theta type (Homo sapiens) (UniProt Q04759); conditions: at 10 µM
[14] = target: T3, Protein kinase C iota type (Homo sapiens) (UniProt P41743); conditions: at 1 µM
T3 sequence (whole entry): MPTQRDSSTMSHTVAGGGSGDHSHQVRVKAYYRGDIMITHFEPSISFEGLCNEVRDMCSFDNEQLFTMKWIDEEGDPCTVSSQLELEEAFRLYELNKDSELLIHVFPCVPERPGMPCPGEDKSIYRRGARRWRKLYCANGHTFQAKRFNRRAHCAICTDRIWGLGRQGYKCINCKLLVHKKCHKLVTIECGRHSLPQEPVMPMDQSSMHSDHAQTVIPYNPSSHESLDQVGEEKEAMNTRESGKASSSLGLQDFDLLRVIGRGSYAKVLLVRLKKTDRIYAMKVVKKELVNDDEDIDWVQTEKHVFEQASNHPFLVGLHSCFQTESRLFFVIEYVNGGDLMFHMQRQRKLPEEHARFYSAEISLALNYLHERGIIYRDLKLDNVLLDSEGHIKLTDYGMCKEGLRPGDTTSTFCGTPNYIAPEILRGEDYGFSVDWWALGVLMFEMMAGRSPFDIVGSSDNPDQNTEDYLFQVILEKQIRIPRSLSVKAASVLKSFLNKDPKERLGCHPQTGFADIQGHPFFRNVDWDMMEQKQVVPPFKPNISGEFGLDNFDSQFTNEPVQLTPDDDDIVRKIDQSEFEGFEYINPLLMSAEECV

[15] = target: T4, Serine/threonine-protein kinase D1 (Homo sapiens) (UniProt Q15139); conditions: at 1 µM
T4 sequence (whole entry): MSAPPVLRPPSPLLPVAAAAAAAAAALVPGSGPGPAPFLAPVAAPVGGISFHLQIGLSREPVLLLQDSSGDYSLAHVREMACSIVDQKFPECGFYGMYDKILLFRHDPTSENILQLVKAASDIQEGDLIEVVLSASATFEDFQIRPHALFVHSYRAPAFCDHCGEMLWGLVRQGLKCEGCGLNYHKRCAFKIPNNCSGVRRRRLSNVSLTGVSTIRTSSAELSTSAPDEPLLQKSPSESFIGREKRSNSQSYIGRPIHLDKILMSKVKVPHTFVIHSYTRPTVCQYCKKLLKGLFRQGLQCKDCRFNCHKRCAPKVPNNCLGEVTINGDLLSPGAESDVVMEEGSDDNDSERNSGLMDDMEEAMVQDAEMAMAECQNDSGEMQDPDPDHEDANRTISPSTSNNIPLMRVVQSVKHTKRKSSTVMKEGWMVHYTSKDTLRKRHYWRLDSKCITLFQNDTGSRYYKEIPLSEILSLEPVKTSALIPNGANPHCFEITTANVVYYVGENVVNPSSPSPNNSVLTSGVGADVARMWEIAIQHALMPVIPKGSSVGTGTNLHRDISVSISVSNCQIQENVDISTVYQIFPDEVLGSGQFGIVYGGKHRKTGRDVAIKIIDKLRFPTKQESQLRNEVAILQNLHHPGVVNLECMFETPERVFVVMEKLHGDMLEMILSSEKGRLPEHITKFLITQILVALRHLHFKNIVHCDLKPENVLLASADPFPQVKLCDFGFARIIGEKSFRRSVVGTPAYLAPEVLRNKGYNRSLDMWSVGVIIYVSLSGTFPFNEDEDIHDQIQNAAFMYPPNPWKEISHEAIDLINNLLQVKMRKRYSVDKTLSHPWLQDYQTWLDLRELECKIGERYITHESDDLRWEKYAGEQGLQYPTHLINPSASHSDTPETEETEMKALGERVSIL

[16] = target: T4, Serine/threonine-protein kinase D1 (Homo sapiens); conditions: at 10 µM
[17] = target: Tyrosine-protein kinase HCK (Homo sapiens) (UniProt P08631); conditions: at 10 µM; remark: listed apart in the source
[18] = target: Protein kinase C eta type (Homo sapiens) (UniProt P24723); conditions: at 1 µM
Protein kinase C eta type (Homo sapiens), sequence (P24723 whole entry): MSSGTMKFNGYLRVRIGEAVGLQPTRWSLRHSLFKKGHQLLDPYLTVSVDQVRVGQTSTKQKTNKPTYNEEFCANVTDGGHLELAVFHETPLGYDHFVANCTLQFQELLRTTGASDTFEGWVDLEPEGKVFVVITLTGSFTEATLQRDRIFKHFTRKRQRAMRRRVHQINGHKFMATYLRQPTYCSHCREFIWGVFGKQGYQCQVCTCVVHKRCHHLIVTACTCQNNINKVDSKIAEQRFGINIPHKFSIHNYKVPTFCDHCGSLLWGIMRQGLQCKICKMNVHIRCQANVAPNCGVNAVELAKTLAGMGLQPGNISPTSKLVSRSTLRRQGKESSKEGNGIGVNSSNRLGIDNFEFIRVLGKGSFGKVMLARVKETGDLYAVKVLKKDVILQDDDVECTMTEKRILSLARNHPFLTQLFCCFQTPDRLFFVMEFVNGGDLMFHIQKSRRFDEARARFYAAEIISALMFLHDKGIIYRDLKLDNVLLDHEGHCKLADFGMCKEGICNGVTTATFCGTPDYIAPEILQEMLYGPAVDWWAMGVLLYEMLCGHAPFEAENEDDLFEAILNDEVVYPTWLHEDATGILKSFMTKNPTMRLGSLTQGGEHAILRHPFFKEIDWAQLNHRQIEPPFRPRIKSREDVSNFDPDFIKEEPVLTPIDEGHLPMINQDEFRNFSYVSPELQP

[19] = target: Protein kinase C eta type (Homo sapiens) (UniProt P24723); conditions: at 10 µM
[20] = target: T3, Protein kinase C iota type (Homo sapiens); conditions: at 10 µM

Homeodomain-interacting protein kinase 2 (Homo sapiens), sequence (Q9H2X6 whole entry, looked up): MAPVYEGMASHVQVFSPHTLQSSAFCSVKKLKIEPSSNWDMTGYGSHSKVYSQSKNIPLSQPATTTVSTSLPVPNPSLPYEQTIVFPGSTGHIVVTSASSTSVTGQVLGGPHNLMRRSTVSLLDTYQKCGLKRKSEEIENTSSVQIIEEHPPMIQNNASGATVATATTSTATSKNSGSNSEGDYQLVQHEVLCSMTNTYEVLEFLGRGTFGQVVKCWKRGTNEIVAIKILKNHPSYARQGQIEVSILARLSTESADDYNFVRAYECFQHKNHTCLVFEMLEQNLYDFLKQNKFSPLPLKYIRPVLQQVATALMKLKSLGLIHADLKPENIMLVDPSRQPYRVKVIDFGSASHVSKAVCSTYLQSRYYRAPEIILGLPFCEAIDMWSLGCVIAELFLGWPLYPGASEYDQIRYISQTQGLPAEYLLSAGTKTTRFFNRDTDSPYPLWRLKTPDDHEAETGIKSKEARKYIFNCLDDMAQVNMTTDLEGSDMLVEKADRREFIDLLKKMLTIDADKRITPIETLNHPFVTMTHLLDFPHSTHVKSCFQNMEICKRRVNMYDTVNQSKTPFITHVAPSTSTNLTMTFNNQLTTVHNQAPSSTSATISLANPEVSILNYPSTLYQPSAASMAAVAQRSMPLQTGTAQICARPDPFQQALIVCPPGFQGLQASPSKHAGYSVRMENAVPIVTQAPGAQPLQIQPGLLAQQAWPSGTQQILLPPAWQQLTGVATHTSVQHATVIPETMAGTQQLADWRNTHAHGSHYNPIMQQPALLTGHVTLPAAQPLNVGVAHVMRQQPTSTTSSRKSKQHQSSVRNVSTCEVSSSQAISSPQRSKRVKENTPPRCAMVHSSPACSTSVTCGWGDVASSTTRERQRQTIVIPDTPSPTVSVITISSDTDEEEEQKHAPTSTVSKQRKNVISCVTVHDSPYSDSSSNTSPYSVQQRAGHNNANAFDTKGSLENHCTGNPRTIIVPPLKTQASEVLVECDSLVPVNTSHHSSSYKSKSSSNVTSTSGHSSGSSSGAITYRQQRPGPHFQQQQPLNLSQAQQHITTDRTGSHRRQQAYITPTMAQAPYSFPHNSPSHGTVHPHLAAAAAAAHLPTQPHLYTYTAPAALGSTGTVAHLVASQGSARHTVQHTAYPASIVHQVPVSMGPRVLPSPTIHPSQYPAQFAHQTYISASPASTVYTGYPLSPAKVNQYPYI

Compound | residual activity [1] [%] | residual activity [2] [%] | residual activity [3] [%] | residual activity [4] [%] | residual activity [5] [%] | residual activity [6] [%] | residual activity [7] [%] | residual activity [8] [%] | residual activity [9] [%] | residual activity [10] [%] | residual activity [11] [%] | residual activity [12] [%] | residual activity [13] [%] | residual activity [14] | residual activity [15] [%] | residual activity [16] [%] | residual activity [17] [%] | residual activity [18] [%] | residual activity [19] [%] | residual activity [20] [%]
CC(C)(C)c1cc(C=C(C#N)C#N)cc(Br)c1O | 71 | 101 | 98 | 105 | 54 | 77 | 8 | 102 | 130 | 101 | 101 | 103 | 75 | 107% (inactive) | 98 | 117 |  |  |  | 
O=C1Nc2ccc3ncsc3c2/C1=C/c1c[nH]cn1 | 4 | 31 | 4 | 3 | 1 | 58 | 19 | 67 | 132 | 68 | 53 | 49 | 10 | 85% (inactive) | 5 | 4 | 24 | 23 | 5 | 73
COc1ccc2c(c[n+](C)c3c4cc5c(cc4ccc23)OCO5)c1OC | 86 |  |  |  | 69 | 92 | 60 | 95 | 138 | 131 | 75 | 90 | 66 | 98% (inactive) | 110 | 61 | 92 |  |  | 81
COc1cc(OC)c(/C=C2\C(=O)Nc3ccccc32)c(OC)c1 | 96 | 103 | 98 | 70 | 61 | 89 | 69 | 93 | 93 | 133 |  | 85 | 90 |  | 84 | 90 |  | 94 | 94 | 
CN[C@@H]1C[C@H]2O[C@@](C)([C@@H]1OC)n1c3ccccc3c3c4c(c5c6ccccc6n2c5c31)C(=O)NC4 |  | 74 | 27 |  |  | 0 |  |  |  |  |  |  |  |  |  |  |  |  |  | 
CCc1nc(-c2ccc(OC)cc2)[nH]c1-c1ccncc1 |  |  |  | 45 | 4 | 72 | 64 | 115 | 112 | 128 | 104 | 108 | 105 | 107% (inactive) |  |  | 104 | 105 | 73 | 105
C[S+]([O-])c1ccc(-c2nc(-c3ccc(F)cc3)c(-c3ccncc3)[nH]2)cc1 (stereo not given) | 100 | 110 | 102 | 88 | 35 | 105 | 52 | 93 | 102 | 117 | 111 | 105 | 104 | 105% (inactive) | 123 | 66 | 61 | 79 | 77 | 101
COC(=O)[C@@]1(O)C[C@H]2O[C@]1(C)n1c3ccccc3c3c4c(c5c6ccccc6n2c5c31)C(=O)NC4 | -1 | 54 | -4 | 8 | 5 | 3 | 1 | 1 | 77 | 14 | 8 | 10 | 5 | 107% (inactive) | 1 | 0 | 4 | 36 | 7 | 69
CCn1cnc2c(Nc3cccc(Cl)c3)nc(N[C@@H]3CCCC[C@@H]3N)nc21 | 47 | 99 | 80 | 48 | 3 | 24 | 4 | 24 | 95 | 123 |  | 71 | 23 |  | 97 | 61 | 4 | 93 | 80 | 
O=C1NC(=O)c2c1c1c3ccccc3n3c1c1c2c2ccccc2n1C1CCC3O1 | 26 | -2 | -2 | 50 | 22 | 76 | 94 | 92 | 73 |  |  | 7 | 13 |  | 87 | 49 | 83 | 89 | 81 | 
N/C(=N\[N+](=O)[O-])N/N=C\c1ccc(-c2cccc([N+](=O)[O-])c2)o1 | 83 |  |  | 97 | 80 | 70 | 49 |  |  | 76 | 98 |  |  |  |  |  |  | 84 | 83 | 
O=c1[nH]c2ccccc2n1C1CCN(Cc2ccc(-c3nc4cc5[nH]cnc5cc4nc3-c3ccccc3)cc2)CC1 | 64 | 97 | 91 | 76 | 49 | 91 | 42 | 102 | 125 | 39 | 97 | 104 | 109 | 87% (inactive) | 96 | 97 | 91 | 120 | 83 | 90
CC(C)[C@H](CO)Nc1nc(Nc2cccc(Cl)c2)c2ncn(C(C)C)c2n1 | 36 |  | 77 | 100 | 94 | 20 | 4 | 30 | 98 | 136 | 117 | 70 | 26 |  | 81 | 86 | 4 | 100 | 90 | 
O=C1c2ccccc2-c2nc3nnnn3nc21 |  |  |  |  | 74 |  | 76 |  | 129 | 83 | 108 |  |  |  | 104 | 106 |  | 117 | 83 | 
O=[N+]([O-])/C=C/c1ccc2c(c1)OCO2 |  | 101 | 99 | 128 | 115 | 85 | 73 |  | 131 | 121 | 114 | 95 | 93 | 93% (inactive) | 91 | 88 | 94 | 100 | 72 | 76
COc1cc2ncnc(Nc3ccc(OCc4ccccc4)cc3)c2cc1OC | 84 | 100 | 96 | 77 | 45 | 35 | 19 | 90 | 120 | 129 | 108 | 124 | 114 | 95% (inactive) | 93 | 113 | 83 | 109 | 97 | 68
COc1ccc2c(c1)/C(=C/c1cnc[nH]1)C(=O)N2 |  |  | 49 | 37 | 13 | 71 | 33 |  |  | 128 |  |  |  |  |  |  | 49 |  |  | 
c1cc(-c2cnn3cc(-c4ccc(OCCN5CCCCC5)cc4)cnc23)ccn1 | 14 |  | 45 | 38 | 4 | 64 | 18 | 32 |  | 143 |  |  |  |  |  | 54 | 4 | 106 |  | 86
